# Experimental data published in article PMC7862700, “An all-to-all approach to the identification of sequence-specific readers for epigenetic DNA modifications on cytosine”.
# Tests used:
# Assay in all cases: DAPPL (digital affinity profiling via proximity ligation, sequencing); 10 mM Tris-HCl pH 7.5, 50 mM NaCl, 1 mM DTT, 4% glycerol, room temperature, 30 min; GST-TFs on glutathione beads, 16-mer random dsDNA library, 0.1% formaldehyde crosslink after washing; high values mean tight binding
# [1] = biological target: T1, FLI1 (Homo sapiens, UniProt Q01543 1-452); details: protein: recombinant; tags: N-terminal GST; dsDNA, one strand shown
# T1 sequence: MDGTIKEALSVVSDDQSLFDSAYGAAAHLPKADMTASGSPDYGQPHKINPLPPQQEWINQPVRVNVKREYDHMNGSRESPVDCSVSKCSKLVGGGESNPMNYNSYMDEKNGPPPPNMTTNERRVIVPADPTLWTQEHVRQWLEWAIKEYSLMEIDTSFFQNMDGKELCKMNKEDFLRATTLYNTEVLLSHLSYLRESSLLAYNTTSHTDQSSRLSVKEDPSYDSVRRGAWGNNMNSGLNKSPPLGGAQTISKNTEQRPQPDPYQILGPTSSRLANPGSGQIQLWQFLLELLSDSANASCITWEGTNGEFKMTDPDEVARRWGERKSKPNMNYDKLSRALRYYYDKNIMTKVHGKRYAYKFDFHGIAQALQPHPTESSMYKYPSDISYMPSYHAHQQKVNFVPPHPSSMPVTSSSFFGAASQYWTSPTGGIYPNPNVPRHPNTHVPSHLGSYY
# Procedure, shortened: (§1)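 Pools were built from human transcription factors expressed in yeast as GST fusions, captured on glutathione beads and DNA-barcoded, along with a tag-only sample. Incubation with 200 nmole of a 16-mer random double-stranded DNA library lasted 30 min at room temperature in Tris/NaCl/DTT/glycerol buffer, and was followed by washing, 0.1% formaldehyde crosslinking, proximity ligation, PCR amplification and Illumina NextSeq500 sequencing. Binding signal is the quotient of each hexamer's read frequency for a factor and its frequency for the tag-only sample.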
# [2] = biological target: T2, ELK1 (Homo sapiens, UniProt P19419 1-428); details: protein: recombinant; tags: N-terminal GST; dsDNA, one strand shown
# T2 sequence: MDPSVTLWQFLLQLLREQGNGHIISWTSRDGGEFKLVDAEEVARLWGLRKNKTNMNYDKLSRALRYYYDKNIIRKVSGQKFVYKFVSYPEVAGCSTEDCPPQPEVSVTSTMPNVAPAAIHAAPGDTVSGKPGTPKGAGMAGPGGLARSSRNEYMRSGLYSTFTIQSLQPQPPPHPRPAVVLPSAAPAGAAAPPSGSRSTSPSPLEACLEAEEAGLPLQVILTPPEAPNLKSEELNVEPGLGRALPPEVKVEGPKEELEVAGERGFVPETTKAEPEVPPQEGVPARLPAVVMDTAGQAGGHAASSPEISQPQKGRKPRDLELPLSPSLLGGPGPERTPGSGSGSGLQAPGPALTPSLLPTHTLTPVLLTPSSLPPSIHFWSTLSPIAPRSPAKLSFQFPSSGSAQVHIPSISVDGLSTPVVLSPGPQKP
# Procedure, shortened: as §1
# [3] = biological target: T3, GABPA (Homo sapiens, UniProt Q06546 1-454); details: protein: recombinant; tags: N-terminal GST; dsDNA, one strand shown
# T3 sequence: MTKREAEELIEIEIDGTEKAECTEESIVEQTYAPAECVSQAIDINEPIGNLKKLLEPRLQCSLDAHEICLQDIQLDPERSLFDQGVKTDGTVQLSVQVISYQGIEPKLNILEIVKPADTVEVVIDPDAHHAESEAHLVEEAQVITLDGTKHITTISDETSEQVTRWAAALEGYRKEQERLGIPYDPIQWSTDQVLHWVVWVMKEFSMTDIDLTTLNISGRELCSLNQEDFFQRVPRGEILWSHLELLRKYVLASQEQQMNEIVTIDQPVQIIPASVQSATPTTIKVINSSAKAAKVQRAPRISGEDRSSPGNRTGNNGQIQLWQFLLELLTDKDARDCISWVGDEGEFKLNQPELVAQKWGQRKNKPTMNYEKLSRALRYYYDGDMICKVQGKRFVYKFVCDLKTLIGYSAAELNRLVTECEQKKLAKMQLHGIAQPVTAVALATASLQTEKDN
# Procedure, shortened: as §1
# [4] = biological target: T4, ERG (Homo sapiens, UniProt P11308 1-479); details: protein: recombinant; tags: N-terminal GST; dsDNA, one strand shown
# T4 sequence: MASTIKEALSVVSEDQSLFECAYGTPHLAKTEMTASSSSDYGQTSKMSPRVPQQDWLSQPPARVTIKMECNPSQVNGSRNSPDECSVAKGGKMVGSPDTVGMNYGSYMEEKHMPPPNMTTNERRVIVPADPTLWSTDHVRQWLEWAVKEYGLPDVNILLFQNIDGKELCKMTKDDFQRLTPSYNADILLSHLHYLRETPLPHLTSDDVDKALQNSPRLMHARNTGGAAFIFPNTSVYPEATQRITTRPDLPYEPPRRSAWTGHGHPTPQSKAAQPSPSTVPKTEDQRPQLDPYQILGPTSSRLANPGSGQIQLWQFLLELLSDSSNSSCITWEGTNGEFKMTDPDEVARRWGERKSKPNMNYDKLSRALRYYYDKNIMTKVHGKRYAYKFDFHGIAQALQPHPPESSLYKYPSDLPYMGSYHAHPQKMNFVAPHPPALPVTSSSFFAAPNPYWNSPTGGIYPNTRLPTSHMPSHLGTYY
# Procedure, shortened: as §1
# [5] = biological target: ELF1 (Homo sapiens, UniProt P32519 1-619); details: protein: recombinant; tags: N-terminal GST; dsDNA, one strand shown
# Sequence of ELF1 (P32519 whole entry): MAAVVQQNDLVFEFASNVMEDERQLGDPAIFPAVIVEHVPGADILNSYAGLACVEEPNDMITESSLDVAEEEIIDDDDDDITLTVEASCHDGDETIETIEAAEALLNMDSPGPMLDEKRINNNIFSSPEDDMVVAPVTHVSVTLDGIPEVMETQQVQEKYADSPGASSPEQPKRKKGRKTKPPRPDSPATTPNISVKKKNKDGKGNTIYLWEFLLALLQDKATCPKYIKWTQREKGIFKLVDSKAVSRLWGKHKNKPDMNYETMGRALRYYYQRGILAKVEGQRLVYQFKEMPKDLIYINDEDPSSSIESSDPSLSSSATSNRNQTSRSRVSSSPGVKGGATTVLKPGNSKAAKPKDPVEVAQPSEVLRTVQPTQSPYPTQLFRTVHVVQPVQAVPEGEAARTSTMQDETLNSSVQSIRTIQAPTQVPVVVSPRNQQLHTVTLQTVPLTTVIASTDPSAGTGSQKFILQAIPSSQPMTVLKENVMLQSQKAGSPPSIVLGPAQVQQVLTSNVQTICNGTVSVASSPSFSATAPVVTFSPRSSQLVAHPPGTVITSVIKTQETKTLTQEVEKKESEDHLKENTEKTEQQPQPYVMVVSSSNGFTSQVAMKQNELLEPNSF
# Procedure, shortened: as §1
# [6] = biological target: T5, EHF (Homo sapiens, UniProt Q9NZC4 1-300); details: protein: recombinant; tags: N-terminal GST; dsDNA, one strand shown
# T5 sequence: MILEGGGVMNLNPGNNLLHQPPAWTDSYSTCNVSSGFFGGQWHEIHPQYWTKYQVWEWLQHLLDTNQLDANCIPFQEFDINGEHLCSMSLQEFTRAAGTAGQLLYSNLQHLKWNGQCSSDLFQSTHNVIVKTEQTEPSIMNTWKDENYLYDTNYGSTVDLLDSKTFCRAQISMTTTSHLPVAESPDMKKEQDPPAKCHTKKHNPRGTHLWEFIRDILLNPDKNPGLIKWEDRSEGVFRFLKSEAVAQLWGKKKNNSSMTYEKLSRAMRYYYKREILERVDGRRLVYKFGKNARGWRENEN
# Procedure, shortened: as §1
# [7] = biological target: SPI1 (Homo sapiens, UniProt P17947 1-270); details: protein: recombinant; tags: N-terminal GST; dsDNA, one strand shown
# Procedure, shortened: as §1
# [8] = biological target: SPIB (Homo sapiens, UniProt Q01892 1-262); details: protein: recombinant; tags: N-terminal GST; dsDNA, one strand shown
# Sequence of SPIB (Q01892 whole entry): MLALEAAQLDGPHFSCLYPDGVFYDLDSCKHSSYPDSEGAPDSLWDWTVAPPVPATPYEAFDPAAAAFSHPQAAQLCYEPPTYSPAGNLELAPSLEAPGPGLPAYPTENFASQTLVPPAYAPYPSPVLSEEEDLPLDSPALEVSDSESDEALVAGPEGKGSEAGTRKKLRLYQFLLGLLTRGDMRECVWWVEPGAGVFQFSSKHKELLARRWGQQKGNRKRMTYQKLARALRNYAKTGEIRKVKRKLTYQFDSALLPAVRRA
# Procedure, shortened: as §1
# [9] = biological target: T6, ELK3 (Homo sapiens, UniProt P41970 1-407); details: protein: recombinant; tags: N-terminal GST; dsDNA, one strand shown
# T6 sequence: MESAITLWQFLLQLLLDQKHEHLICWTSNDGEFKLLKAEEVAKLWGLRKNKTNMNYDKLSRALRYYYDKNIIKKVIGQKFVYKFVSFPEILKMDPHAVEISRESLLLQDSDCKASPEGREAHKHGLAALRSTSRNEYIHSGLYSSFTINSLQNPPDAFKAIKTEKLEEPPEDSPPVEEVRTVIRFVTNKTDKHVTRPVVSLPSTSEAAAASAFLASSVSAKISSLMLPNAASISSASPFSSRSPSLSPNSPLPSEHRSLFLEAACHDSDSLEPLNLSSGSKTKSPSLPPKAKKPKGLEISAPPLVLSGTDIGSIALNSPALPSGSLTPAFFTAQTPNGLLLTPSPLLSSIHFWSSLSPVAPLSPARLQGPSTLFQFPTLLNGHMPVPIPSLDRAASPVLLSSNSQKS
# Procedure, shortened: as §1
# [10] = biological target: T7, FEV (Homo sapiens, UniProt Q99581 1-238); details: protein: recombinant; tags: N-terminal GST; dsDNA, one strand shown
# T7 sequence: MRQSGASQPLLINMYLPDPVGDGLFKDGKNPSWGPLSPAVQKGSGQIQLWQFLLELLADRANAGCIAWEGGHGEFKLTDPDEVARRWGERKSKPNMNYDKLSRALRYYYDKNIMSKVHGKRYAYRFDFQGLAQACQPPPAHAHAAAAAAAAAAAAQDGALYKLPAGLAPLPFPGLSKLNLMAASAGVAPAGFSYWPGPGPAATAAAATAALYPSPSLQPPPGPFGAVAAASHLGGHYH
# Procedure, shortened: as §1
# [11] = biological target: ETV5 (Homo sapiens, UniProt P41161 1-510); details: protein: recombinant; tags: N-terminal GST; dsDNA, one strand shown
# Sequence of ETV5 (P41161 whole entry): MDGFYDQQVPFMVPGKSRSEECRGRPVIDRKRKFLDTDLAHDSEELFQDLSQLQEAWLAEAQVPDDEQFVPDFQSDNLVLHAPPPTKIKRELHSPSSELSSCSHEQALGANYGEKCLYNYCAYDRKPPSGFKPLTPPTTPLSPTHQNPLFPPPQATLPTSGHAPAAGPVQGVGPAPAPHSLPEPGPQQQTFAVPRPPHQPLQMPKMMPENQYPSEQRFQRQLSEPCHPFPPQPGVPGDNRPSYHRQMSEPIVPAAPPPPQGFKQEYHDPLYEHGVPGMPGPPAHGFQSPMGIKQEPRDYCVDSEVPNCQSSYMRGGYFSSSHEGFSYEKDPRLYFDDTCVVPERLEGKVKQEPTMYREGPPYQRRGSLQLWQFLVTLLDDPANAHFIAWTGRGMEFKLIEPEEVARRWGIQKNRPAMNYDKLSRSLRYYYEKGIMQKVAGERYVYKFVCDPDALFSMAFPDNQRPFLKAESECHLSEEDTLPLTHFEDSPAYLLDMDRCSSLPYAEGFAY
# Procedure, shortened: as §1
# [12] = biological target: HSF1 (Homo sapiens, UniProt Q00613 1-529); details: protein: recombinant; tags: N-terminal GST; chain copies: 3; dsDNA, one strand shown
# Sequence of HSF1 (Q00613 whole entry): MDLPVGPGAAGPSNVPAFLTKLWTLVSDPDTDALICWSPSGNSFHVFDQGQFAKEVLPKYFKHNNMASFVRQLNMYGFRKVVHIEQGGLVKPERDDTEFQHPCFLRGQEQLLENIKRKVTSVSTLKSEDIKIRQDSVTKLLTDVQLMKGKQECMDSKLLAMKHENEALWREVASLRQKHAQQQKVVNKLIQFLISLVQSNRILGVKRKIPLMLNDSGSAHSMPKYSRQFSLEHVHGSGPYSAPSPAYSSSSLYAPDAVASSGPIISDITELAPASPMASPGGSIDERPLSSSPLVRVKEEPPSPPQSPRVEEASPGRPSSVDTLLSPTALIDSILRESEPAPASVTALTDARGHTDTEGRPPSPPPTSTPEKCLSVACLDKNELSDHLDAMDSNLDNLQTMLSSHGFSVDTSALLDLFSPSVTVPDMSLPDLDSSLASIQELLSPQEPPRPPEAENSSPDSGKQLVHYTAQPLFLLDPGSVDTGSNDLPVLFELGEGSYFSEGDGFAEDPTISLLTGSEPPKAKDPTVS
# Procedure, shortened: as §1
# [13] = biological target: T8, SPIC (Homo sapiens, UniProt Q8N5J4 1-248); details: protein: recombinant; tags: N-terminal GST; dsDNA, one strand shown
# T8 sequence: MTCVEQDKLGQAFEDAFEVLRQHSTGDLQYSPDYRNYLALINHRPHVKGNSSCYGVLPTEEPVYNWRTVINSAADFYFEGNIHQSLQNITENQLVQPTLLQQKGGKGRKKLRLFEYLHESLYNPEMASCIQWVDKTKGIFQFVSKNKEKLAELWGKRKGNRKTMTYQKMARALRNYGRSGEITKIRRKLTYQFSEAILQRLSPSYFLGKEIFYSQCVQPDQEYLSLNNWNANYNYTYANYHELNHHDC
# Procedure, shortened: as §1
# [14] = biological target: ELF4 (Homo sapiens, UniProt Q99607 1-663); details: protein: recombinant; tags: N-terminal GST; dsDNA, one strand shown
# Sequence of ELF4 (Q99607 whole entry): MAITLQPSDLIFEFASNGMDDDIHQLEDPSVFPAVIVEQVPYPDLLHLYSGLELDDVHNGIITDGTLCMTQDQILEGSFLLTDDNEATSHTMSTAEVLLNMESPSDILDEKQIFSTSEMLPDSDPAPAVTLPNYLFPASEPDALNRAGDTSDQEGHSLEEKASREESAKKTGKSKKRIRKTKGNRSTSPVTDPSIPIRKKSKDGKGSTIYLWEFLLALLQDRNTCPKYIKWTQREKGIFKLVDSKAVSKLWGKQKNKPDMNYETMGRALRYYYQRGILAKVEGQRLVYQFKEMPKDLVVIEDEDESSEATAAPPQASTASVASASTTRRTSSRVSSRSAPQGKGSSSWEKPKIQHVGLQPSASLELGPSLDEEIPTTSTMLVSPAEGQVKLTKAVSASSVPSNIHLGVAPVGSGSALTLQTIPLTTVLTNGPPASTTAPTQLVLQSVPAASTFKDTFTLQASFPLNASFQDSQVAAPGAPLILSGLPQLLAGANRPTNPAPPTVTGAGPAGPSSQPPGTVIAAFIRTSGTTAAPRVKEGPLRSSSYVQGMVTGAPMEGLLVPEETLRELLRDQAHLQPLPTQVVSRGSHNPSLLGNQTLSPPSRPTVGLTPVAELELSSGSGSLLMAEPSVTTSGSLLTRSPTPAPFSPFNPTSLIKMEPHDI
# Procedure, shortened: as §1
# [15] = biological target: T9, ELK4 (Homo sapiens, UniProt P28324-2 1-405); details: protein: recombinant; tags: N-terminal GST; dsDNA, one strand shown
# T9 sequence: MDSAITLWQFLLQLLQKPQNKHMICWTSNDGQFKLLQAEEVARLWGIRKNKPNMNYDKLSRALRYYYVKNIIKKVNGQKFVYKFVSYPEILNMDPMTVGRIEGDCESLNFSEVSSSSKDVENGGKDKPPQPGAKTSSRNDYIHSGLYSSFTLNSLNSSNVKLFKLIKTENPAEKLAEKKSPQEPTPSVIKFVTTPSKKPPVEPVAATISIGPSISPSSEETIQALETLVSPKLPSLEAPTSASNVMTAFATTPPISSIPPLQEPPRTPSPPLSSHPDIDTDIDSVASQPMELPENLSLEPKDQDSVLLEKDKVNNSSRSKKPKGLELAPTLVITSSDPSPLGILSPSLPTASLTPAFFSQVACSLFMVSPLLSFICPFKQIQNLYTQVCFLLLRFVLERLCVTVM
# Procedure, shortened: as §1
# [16] = biological target: T10, ETV2 (Homo sapiens, UniProt O00321 1-342); details: protein: recombinant; tags: N-terminal GST; dsDNA, one strand shown
# T10 sequence: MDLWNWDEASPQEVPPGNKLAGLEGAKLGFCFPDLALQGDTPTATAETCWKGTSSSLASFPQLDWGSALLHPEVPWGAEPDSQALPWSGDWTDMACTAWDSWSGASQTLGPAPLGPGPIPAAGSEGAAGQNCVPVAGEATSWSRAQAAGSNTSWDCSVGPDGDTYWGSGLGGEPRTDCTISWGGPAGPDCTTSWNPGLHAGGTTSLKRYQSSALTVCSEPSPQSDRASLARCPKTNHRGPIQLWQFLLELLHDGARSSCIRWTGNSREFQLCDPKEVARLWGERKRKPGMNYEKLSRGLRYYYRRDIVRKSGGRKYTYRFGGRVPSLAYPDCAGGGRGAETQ
# Procedure, shortened: as §1
# [17] = biological target: T11, ELF3 (Homo sapiens, UniProt P78545 1-371); details: protein: recombinant; tags: N-terminal GST; dsDNA, one strand shown
# T11 sequence: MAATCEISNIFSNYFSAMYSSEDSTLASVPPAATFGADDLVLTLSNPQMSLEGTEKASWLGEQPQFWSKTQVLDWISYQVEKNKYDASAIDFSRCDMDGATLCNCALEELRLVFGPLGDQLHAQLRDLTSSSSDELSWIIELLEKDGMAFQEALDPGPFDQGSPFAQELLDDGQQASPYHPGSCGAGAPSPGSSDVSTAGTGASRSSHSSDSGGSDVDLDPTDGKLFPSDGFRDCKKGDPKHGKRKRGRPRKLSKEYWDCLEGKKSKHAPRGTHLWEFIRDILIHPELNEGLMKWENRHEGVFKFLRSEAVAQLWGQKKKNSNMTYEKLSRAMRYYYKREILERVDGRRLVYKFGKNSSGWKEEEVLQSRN
# Procedure, shortened: as §1
# [18] = biological target: CRX (Homo sapiens, UniProt O43186 1-299); details: protein: recombinant; tags: N-terminal GST; dsDNA, one strand shown
# Sequence of CRX (O43186 whole entry): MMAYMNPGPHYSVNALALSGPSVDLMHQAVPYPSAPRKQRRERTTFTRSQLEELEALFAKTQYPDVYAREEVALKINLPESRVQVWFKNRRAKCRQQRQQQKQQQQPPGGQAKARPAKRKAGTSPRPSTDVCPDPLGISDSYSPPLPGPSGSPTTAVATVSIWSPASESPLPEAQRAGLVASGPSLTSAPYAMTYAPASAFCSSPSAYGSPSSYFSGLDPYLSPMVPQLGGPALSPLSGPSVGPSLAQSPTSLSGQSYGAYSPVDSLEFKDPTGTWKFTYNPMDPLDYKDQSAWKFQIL
# Procedure, shortened: as §1
# [19] = biological target: ETV1 (Homo sapiens, UniProt P50549 1-477); details: protein: recombinant; tags: N-terminal GST; dsDNA, one strand shown
# Sequence of ETV1 (P50549 whole entry): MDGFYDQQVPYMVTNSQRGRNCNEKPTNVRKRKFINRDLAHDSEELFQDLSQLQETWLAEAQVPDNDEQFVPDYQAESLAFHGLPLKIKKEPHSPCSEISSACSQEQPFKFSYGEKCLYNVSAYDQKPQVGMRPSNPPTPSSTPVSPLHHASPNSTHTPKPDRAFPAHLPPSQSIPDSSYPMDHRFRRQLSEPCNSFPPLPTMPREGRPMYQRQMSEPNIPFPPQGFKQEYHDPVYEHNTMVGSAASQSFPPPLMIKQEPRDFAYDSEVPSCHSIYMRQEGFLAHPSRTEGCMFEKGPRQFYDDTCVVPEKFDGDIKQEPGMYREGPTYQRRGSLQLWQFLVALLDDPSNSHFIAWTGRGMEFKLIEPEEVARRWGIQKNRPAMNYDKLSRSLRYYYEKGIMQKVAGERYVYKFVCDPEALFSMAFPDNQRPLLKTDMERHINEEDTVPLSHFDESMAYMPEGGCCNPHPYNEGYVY
# Procedure, shortened: as §1
sequence,measurement,setting,value
TTTAGC,binding signal,[1],"1.04 fold enrichment (6-mer frequency, TF over GST control)"
same,binding signal,[2],"1.05 fold enrichment (6-mer frequency, TF over GST control)"
same,binding signal,[3],"1.2 fold enrichment (6-mer frequency, TF over GST control)"
same,binding signal,[4],"1.16 fold enrichment (6-mer frequency, TF over GST control)"
same,binding signal,[5],"1.19 fold enrichment (6-mer frequency, TF over GST control)"
same,binding signal,[6],"1.12 fold enrichment (6-mer frequency, TF over GST control)"
same,binding signal,[7],"1.05 fold enrichment (6-mer frequency, TF over GST control)"
same,binding signal,[8],"1.14 fold enrichment (6-mer frequency, TF over GST control)"
same,binding signal,[9],"1.09 fold enrichment (6-mer frequency, TF over GST control)"
same,binding signal,[10],"1.11 fold enrichment (6-mer frequency, TF over GST control)"
same,binding signal,[11],"1.03 fold enrichment (6-mer frequency, TF over GST control)"
same,binding signal,[12],"1.25 fold enrichment (6-mer frequency, TF over GST control)"
same,binding signal,[13],"1.07 fold enrichment (6-mer frequency, TF over GST control)"
same,binding signal,[14],"1.2 fold enrichment (6-mer frequency, TF over GST control)"
same,binding signal,[15],"1.13 fold enrichment (6-mer frequency, TF over GST control)"
same,binding signal,[16],"1.13 fold enrichment (6-mer frequency, TF over GST control)"
same,binding signal,[17],"1.08 fold enrichment (6-mer frequency, TF over GST control)"
same,binding signal,[18],"1.64 fold enrichment (6-mer frequency, TF over GST control)"
same,binding signal,[19],"1.18 fold enrichment (6-mer frequency, TF over GST control)"
